Experimental data published in PubChem BioAssay AID1851 (National Center for Advancing Translational Sciences (NCATS), 2009).
Values joined by “and” are separate entries in the source; they are usually repeats but may differ in a detail not shown here. Equal values may be shown once. Hit rate of the full screen: of about 16,000 compounds, about 4,000 (25%) were called active. About 26% were inconclusive and are not listed. The call rests on the fitted dose curve; in most records, active means well fitted curve in the direction sought with a large enough effect; inconclusive means small, poorly fitted or top-dose-only effect, or effect the other way; inactive means no such curve, though single readings can be large or run the other way. The list is a sample of the results. Some structures have more than one record in an assay (separate samples or runs), and their calls can disagree.

target: Cytochrome P450 2C9 (Homo sapiens) (UniProt P11712); assay: Cytochrome panel assay with activity outcomes; settings: recombinant CYP, pro-luciferin dealkylation, luminescence, p450-cyp2c9; series mostly up to 57.1 µM; activity, negative = inhibition: at the top concentration
On the % scale 0 is the no-effect control and ±100 the full control effect.

Sequence of Cytochrome P450 2C9 (Homo sapiens) (P11712 whole entry, looked up): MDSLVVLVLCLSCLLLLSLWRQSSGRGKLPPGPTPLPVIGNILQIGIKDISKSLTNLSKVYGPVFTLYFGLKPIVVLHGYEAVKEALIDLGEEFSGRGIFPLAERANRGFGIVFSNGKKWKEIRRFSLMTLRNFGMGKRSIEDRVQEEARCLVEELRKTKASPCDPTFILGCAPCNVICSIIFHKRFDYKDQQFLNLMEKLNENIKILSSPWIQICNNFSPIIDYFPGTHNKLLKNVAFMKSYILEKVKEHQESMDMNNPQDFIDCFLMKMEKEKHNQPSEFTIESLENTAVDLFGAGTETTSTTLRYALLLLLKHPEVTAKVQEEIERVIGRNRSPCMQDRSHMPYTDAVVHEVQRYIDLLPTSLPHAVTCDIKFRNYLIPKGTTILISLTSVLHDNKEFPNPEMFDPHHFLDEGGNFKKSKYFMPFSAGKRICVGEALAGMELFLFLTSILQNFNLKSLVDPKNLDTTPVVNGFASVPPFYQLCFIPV

| SMILES | activity, negative = inhibition | AC50 |
| --- | --- | --- |
| CSC1=N/C(=C\c2ccc(Br)o2)C(=O)S1 |  | 39.8 µM (active) |
| CN(C)CCNc1ccccn1 | 3.16% [at 11.4 µM] (inactive) |  |
| CN(C)c1ccc(-c2cc(NCc3cccnc3)ncn2)cc1 | -1.19% [at 2.29 µM] (inactive) |  |
| c1cncc(CNc2ccnc(-c3ccc4c(c3)OCO4)n2)c1 | -9.36% [at 2.29 µM] (inactive) |  |
| Cc1nc2nc[nH]n2c(=O)c1NC(=O)CC12CC3CC(CC(C3)C1)C2 | -28.9% (inactive) |  |
| CSc1nc(N)c2ncn([C@@H]3O[C@@H](COP(=O)(O)OP(=O)(O)O)[C@@H](O)[C@H]3O)c2n1 | 8.4% (inactive) |  |
| CC(C)=NO[C@@H](C)CN1CCCCc2nc(C)c(C)cc21 | 19.8% [at 11.4 µM] (inactive) |  |
| O=c1cnc2cnc(Oc3ccccc3)nc2n1CCc1ccccc1 |  | 3.16 µM (active) |
| CC(C)(C)c1ccc(C(=O)NCCC(=O)NCc2ccco2)cc1 |  | 2.24 µM (active) |
| C/C(CCN1CCCc2nc(C)c(C)cc21)=N\OC[C@@H](O)[C@@H]1O[C@@H]2OC(C)(C)O[C@@H]2[C@H]1O | 2.31% [at 11.4 µM] (inactive) |  |
| Cc1c(C(=O)NC2CCCc3ccccc32)oc2ccc(S(=O)(=O)N3CCOCC3)cc12 (stereo not drawn) |  | 7.08 µM (active) |
| CCC(C)C1NC(=S)N(C2CCCCC2)C1=O (stereo not drawn) |  | 3.55 µM (active) |
| Cc1ccc(N=Nc2c(N)n(-c3ccccc3)[nH]c2=O)cc1 |  | 7.94 µM (active) |
| CCN1C(=O)[C@H]2[C@H]3[C@H](O)[C@H](O)C/C(=N/O[C@@H](C)c4cn([C@H](CO)Cc5ccccc5)nn4)[C@@H]3CC[C@@H]2C1=O | -13.4% [at 11.4 µM] (inactive) and 2.69% [at 11.4 µM] (inactive) |  |
| Cc1ccc(CCN2CC(C(=O)NC3CCCC3)CC2=O)cc1 (stereo not drawn) | -15.5% (inactive) |  |
| O=C(Cc1ccccc1)Nc1nc2ccc(Cl)cc2c2nc(-c3ccco3)nn12 |  | 3.16 µM (active) |
| Cc1nc2cnc(N(C)C)nc2n(CCc2ccccc2)c1=O |  | 12.6 µM (active) |
| CCOC(=O)C1=C(C)NC(C)=C(C(=O)OC)[C@H]1c1cccc([N+](=O)[O-])c1 |  | 0.158 µM (active) |
| N#Cc1cccc(NC(=O)N2CCC3(CC2)CCN(C(=O)c2ccco2)CC3)c1 | -22.8% (inactive) |  |
| Cc1ccc(C(=O)N/N=C/c2ccc([N+](=O)[O-])s2)cc1 | -24.8% (inactive) |  |
| Nc1nc(-c2ccccc2)c(-c2ccccc2)c(-c2nc(N)nc(-c3ccccc3)c2-c2ccccc2)n1 | -3.1% [at 11.4 µM] (inactive) |  |

| SMILES | activity, negative = inhibition | AC50 |
| --- | --- | --- |
| CNC(=O)C(=O)NCCc1ccc(Cl)cc1 | -16.9% (inactive) |  |
| CC1CCCC(C)N1C(=O)C1CC(c2ccc(F)cc2)=NO1 (stereo not drawn) |  | 10 µM (active) |
| COc1cccc(C(C#N)N2N=C(C)CC2(C)C)c1O (stereo not drawn) | -17.8% (inactive) |  |
| Cc1ccccc1N1C(=O)c2cc(S(N)(=O)=O)c(Cl)cc2N[C@H]1C | -17.8% [at 25.6 µM] (inactive) |  |
| COC(=O)N1CCC2(CC1)CN(C(=O)Nc1cccc(C#N)c1)C2 | -16.4% (inactive) |  |
| Oc1ccc2ccccc2c1/C=C\c1ccc2c(Br)cc(Br)c(O)c2n1 |  | 2.51 µM (active) |
| COc1ccc(COc2ccsc2C(=O)Nc2ccc(Cl)c(Cl)c2)cc1 |  | 2.82 µM (active) |
| CC(C)(C)NS(=O)(=O)c1ccc(NC(=O)c2cc(-c3ccccc3)nc3ccccc23)cc1 |  | 6.31 µM (active) |
| CC(=O)OC[C@@H]1O[C@@H](O/N=C2/C[C@@H](O)[C@@H](O)[C@@H]3[C@@H]4C(=O)N([C@@H](C)c5ccccc5)C(=O)[C@H]4CC[C@@H]23)[C@H](OC(C)=O)[C@H](OC(C)=O)[C@@H]1OC(C)=O | 16.3% [at 11.4 µM] (inactive) |  |
| Cc1ccc(C)c(S(=O)(=O)N2CCC(c3nc4c(nnn4Cc4ccc(F)cc4)c(=O)[nH]3)CC2)c1 |  | 1.58 µM (active) |
| COc1ccc(C(=O)[C@H](Br)[C@H](Br)C(=O)O)cc1 | -11.2% [at 11.4 µM] (inactive) |  |
| COc1ccc(C2C(=O)N(C3CCCCCC3)CC(=O)N2Cc2ccccc2)cc1OC (stereo not drawn) |  | 12.6 µM (active) |
| O=S1(=O)N[C@H]2CC[C@@H]3NS(=O)(=O)N[C@H]4CC[C@H](N1)N4S(=O)(=O)N23 | -6.3% [at 11.4 µM] (inactive) |  |
| O=C(Nc1cc(C(=O)Nc2ccc(S(=O)(=O)O)cc2S(=O)(=O)O)cc(C(=O)Nc2ccc(S(=O)(=O)O)cc2S(=O)(=O)O)c1)Nc1cc(C(=O)Nc2ccc(S(=O)(=O)O)cc2S(=O)(=O)O)cc(C(=O)Nc2ccc(S(=O)(=O)O)cc2S(=O)(=O)O)c1 |  | inactive and 7.94 µM (active) |
| c1cn(-c2ccnc(-c3ccc4c(c3)OCO4)n2)cn1 | 4.3% [at 2.29 µM] (inactive) |  |
| Cc1ccc(S(=O)(=O)NC(=O)OC23COCN2COC3)cc1 | -0.0498% [at 11.4 µM] (inactive) |  |
| CCN1C(=O)[C@H]2[C@H]3[C@H](O)[C@H](O)C/C(=N/OCC(C)C)[C@H]3CC[C@@H]2C1=O | -3.02% [at 11.4 µM] (inactive) |  |
| COc1ccc(C(=O)N2CCC3(CC2)CCN(c2ncccn2)CC3)cc1 | -29.8% (inactive) |  |
| O=C(CC(=O)N/N=C\c1c(Cl)cccc1Cl)NCc1ccccc1 |  | inactive |
| CCOC(=O)CSC1=C(C#N)C(c2sccc2C)C(C(C)=O)=C(C)N1 (stereo not drawn) |  | 1.78 µM (active) |
| Nc1nc(SCC(=O)Nc2ccccc2Sc2ccc(Cl)cc2)n[nH]1 |  | 1 µM (active) |

| SMILES | activity, negative = inhibition | AC50 |
| --- | --- | --- |
| CC(=O)C1=NOC(CNC(=O)c2c(-c3ccccc3Cl)noc2C)C1 (stereo not drawn) | -24.8% (inactive) |  |
| CCOC(=O)/C(C#N)=C1/SC(CC)C(=O)N1c1ccc(Br)cc1 (stereo not drawn) |  | 12.6 µM (active) |
| Clc1ccccc1NN(Cc1ccncc1)c1ccccc1Cl |  | 1.58 µM (active) |
| COc1ccccc1CNc1ccnc(-c2ccc3c(c2)OCO3)n1 | -27.5% [at 2.29 µM] (inactive) |  |
| Cc1cccc(CNc2nc(-c3cccnc3)nc3ccccc23)c1 | -13% [at 2.29 µM] (inactive) |  |
| Cn1cc([N+](=O)[O-])c(C(=O)Nc2cc(Oc3cccnc3)cc([N+](=O)[O-])c2)n1 |  | 5.62 µM (active) |
| O=C(c1cnccn1)N1CCC2(CC1)CN(C(c1ccccc1)c1ccccc1)C2 | 1.03% (inactive) |  |
| CCCOc1ccc(C2C(=O)N(C3CCCCC3)CC(=O)N2C2CC2)cc1OC (stereo not drawn) |  | 10 µM (active) |
| CCCCOc1ccc(/C=C/C(=O)NCCc2nc3ccccc3[nH]2)cc1 |  | 6.31 µM (active) |
| CC(C)NC(=O)N1CCC2(CC1)CCN(C(=O)c1ccco1)CC2 | 5.65% (inactive) |  |
| CC(C)(C)c1ccc(O)c(CN(Cc2c(O)ccc3ccccc23)C2CCCCC2)c1 | -19% [at 11.4 µM] (inactive) |  |
| O=C(Nc1c2c(nn1-c1ccc(F)cc1)CS(=O)(=O)C2)C12CC3CC(CC(C3)C1)C2 | -21.8% (inactive) |  |
| O=C(c1cc(C(F)(F)F)cc(C(F)(F)F)c1)N1CCC[C@@]2(CCN(c3ccccn3)C2)C1 | -4.83% (inactive) |  |
| O=C(OCc1ccc(Cl)cc1Cl)c1cccnc1Cl |  | 17.8 µM (active) |
| Cc1ccc(OCC(O)Cn2c3ccccc3c3ccccc32)cc1 (stereo not drawn) |  | 4.47 µM (active) |
| C/C(=N\OC(=O)c1ccc(F)cc1)c1nccs1 | -20.9% (inactive) |  |
| O=C1c2ccccc2S(=O)(=O)N1CCCCN1CCN(c2ncccn2)CC1 | 12.3% (inactive) |  |
| C=CCNCCCCOc1c(Cl)cc(C)cc1Br | 28.8% (inactive) |  |
| Cc1[nH]n2c(=O)c(C#N)c(-c3ccccc3)nc2c1-c1ccccc1 |  | 11.2 µM (active) |
| CN1CCN2c3ncccc3Cc3ccccc3C2C1 (stereo not drawn) |  | 0.0501 µM (active) |
| Cn1c(C(F)(F)F)nc2c(=O)oc3ccccc3c21 | -17.9% (inactive) |  |

| SMILES | activity, negative = inhibition | AC50 |
| --- | --- | --- |
| CC(C)(Oc1ccc(Cl)cc1)C(=O)Nc1ccncc1 |  | 0.501 µM (active) |
| O=c1c(Cl)c(N2CCN(S(=O)(=O)c3ccc(F)cc3)CC2)cnn1-c1cccc(Cl)c1 | -28.2% (inactive) |  |
| CO/N=C(\C(=O)N[C@@H]1C(=O)N2C(C(=O)O)=C(COC(C)=O)CS[C@@H]12)c1csc(N)n1 |  | inactive |
| COc1ccc2c(C)cc(N3CCOCC3)nc2c1 | 11.4% (inactive) |  |
| CCCC1(C(=O)OC)C=C2C(=C(C)C(=O)C2C)CN1 (stereo not drawn) | -6.7% (inactive) |  |
| CON/C=C(\C=Nc1ccccc1)c1ncc(C(F)(F)F)cc1Cl |  | 7.94 µM (active) |
| CC1=CC(=O)N(c2cccc(C(F)(F)F)c2)C1c1ccc(Cl)cc1 (stereo not drawn) |  | 12.6 µM (active) |
| Nc1ccc(S(=O)(=O)Nc2ncccn2)cc1 | -7.42% [at 25.6 µM] (inactive) |  |
| CCOC(=O)C1=C(C)NC2(O)c3ccccc3C(=O)C12O (stereo not drawn) | -5.48% (inactive) |  |
| C[C@@]1(C(=O)O)CCC[C@@H]1C(=O)O | 2.33% [at 11.4 µM] (inactive) |  |
| C[C@@H]1C[C@@H]2[C@H]3CCC4=CC(=O)C=C[C@]4(C)[C@]3(Cl)[C@@H](O)C[C@@]2(C)[C@@]1(O)C(=O)CO | 8.7% (inactive) |  |
| COCCNc1ncnc2ccc(-c3ccccc3C(F)(F)F)cc12 | 11% [at 2.29 µM] (inactive) |  |
| CN(C)C(=O)c1ccc(-c2nc(NCc3cccs3)c3ccccc3n2)cc1 | -26.2% [at 2.29 µM] (inactive) |  |
| Cc1ccc(C(c2nnnn2C2CCCC2)N2CCN3CCCC3C2)cc1 (stereo not drawn) | -15.1% (inactive) |  |
| CC(C)=CCC/C(C)=C/CO/N=C1/C[C@@H](O)[C@@H](O)[C@@H]2[C@@H]3C(=O)N(C(C)(C)C)C(=O)[C@H]3CC[C@@H]12 | -9.91% [at 11.4 µM] (inactive) |  |
| COc1ccc(-c2cc(C(=O)O)c3c(C)nn(-c4ccccn4)c3n2)cc1 | 1.9% (inactive) |  |
| COc1ccc2ccccc2c1/C=C\C(=O)c1ccccc1 |  | 1.26 µM (active) |
| Cc1nn(C)c(C(=O)NNC(=S)Nc2ccc(Cl)cc2)c1[N+](=O)[O-] |  | 6.31 µM (active) |
| CNC(=S)NNC(=O)COc1ccccc1C | 32.9% (inactive) |  |
| COCCNc1ncnc2ccc(-c3ccc(C(=O)N(C)C)cc3)cc12 | -1.35% [at 2.29 µM] (inactive) |  |
